HTT cytoprotect: cytoprotection in Huntington HTT-Q103 PC12 cell model; actives 0.14% (n = 230,000); AID 1471; Potency, µM (highest dose often 56.4 µM), for the others: cytoprotection (ATP increase), hits mostly activators; PC12 HTT-Q103 induced, cytoprotection, ATP luminescence, 40 h; note: % of control where 0% means no effect; nearly all actives have a fitted effect of over 45% in size
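Huntington model: PC12 line, ecdysone-inducible HTTQ103 exon1–GFP, tebufenozide 100 nM. Test articles in a dose series. Endpoint luminescence from cellular ATP.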
Luc counter: blocks Kinase-Glo luciferase, a counter-screen artifact | Kinase-Glo luciferase, ATP luminescence, 8 min | Potency, µM (doses to about 38.3 µM), without a hit: top-dose activity change, negative = inhibition, usual class: inhibitors | actives 0.28% (n = 200,000) | AID 1379; note: % is set by controls: 0 for no effect and ±100 for the full control effect; nearly all actives have a fitted effect of over 60% in size
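Compound is pinned into ATP-containing buffer (10 uM ATP, imidazole pH 7.2, 7 mM MgCl2). Kinase-Glo luciferase reagent is then added. Light output is recorded following an 8-min room-temperature incubation.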
ALDH1A1 block: ALDH1A1 (human) enzyme inhibition; Potency, µM (series often up to 75.3 µM), without a hit: at the highest dose activity, negative = inhibition, usual class: inhibitors; P00352; Purified ALDH1A1, NADH fluorescence, propionaldehyde substrate; AID 1030; actives 7.3% (n = 220,000); active = well fitted inhibition curve with a large enough effect, not every such curve was filed as active; inconclusive = small, poorly fitted or top-dose-only effect, or another doubt; inactive = no such curve, though single readings can be large or run the other way;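 note: plate controls were no enzyme wells and a reference inhibitor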
HPGD block: inhibitors of human 15-hydroxyprostaglandin dehydrogenase (HPGD). P15428. purified HPGD, NADH fluorescence kinetic, PGE2 substrate. Potency, µM, for inactives: at the top dose activity change, negative = inhibition, hits mostly inhibitors. actives 4.3% (n = 150,000). AID 894; active = well fitted inhibition curve with a large enough effect, not every such curve was filed as active; inconclusive = small, poorly fitted or top-dose-only effect, or another doubt; inactive = no such curve, though single readings can be large or run the other way; note: % is set by controls: 0 for no effect and ±100 for the full control effect
Target sequence (P15428 whole entry, looked up): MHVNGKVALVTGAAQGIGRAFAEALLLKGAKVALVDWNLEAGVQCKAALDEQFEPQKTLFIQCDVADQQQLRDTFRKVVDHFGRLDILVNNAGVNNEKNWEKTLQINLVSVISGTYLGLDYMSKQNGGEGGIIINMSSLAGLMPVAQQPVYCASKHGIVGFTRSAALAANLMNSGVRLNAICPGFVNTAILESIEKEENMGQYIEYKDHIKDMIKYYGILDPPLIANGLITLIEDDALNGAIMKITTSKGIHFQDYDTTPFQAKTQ
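20 nM HPGD preincubated 15 min at room temperature with compound in 50 mM Tris-HCl pH 8, 0.01% Tween 20. Started with 1 mM NAD+ and 30 uM prostaglandin E2; NADH fluorescence (360/450 nm) read 5 times over 30-s intervals, last minus first.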
HttQ103 aggreg: reduces HttQ103-GFP aggregates in PC12 cells. PC12 HttQ103-GFP aggregates, Acumen cytometry, 40 h. Potency, µM (top dose mostly 46.1 µM), for the others: top-dose activity change, negative = inhibition, actives largely listed as inhibitors. actives 1.1% (n = 220,000); note: % is set by controls: 0 for no effect and ±100 for the full control effect; nearly all actives have a fitted effect of over 60% in size
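Ecdysone-promoter PC12 model expressing HTT exon 1 Q103 fused to GFP, induced by tebufenozide at 100 nM final. Compounds titrated; aggregates sized 1–25 µm scored on a 488 nm laser cytometer.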
LMNA splice mod: LMNA splicing modulation; actives 0.01% (n = 200,000); HeLa LMNA splicing GFP/RFP minigene ratio, 48 h; Potency, µM (highest dose often 46.1 µM), inactives show top-dose ratio change, negative = inhibition, most hits filed as inhibitors; active = well fitted inhibition curve with a large enough effect in the signal ratio, with a control signal flat, not every such curve was filed as active; inconclusive = small, poorly fitted or top-dose-only effect, or effect the other way, or a change in a side signal; the % refers to the signal ratio; note: % is set by controls: 0 for no effect and ±100 for the full control effect
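S3 HeLa cells stably expressing lamin A-EGFP splicing minigene plus DsRed2, 600 cells/well, 48 h compound exposure at 37C. Laser-scanning cytometry; analysed as GFP (500-530 nm)/RFP (575-640 nm) total intensity ratio; 0.5% DMSO vehicle.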
The depositor's hits bear a star; ? = inconclusive; . = not tested or not shown; [ ] = dose if it differs, or a comment. Shown are actives, neighbours in structure and some others; about 9% of the full set was active somewhere. Unless noted, calls come from the whole dose curve; as a rule, active = well fitted curve in the direction sought with a large enough effect; inconclusive = small, poorly fitted or top-dose-only effect, or another doubt; inactive = no such curve, though single readings can be large; an effect the other way counts as inactive or inconclusive. Potency is the fitted concentration of half-maximal effect.

SMILES | HTT cytoprotect | Luc counter | ALDH1A1 block | HPGD block | HttQ103 aggreg | LMNA splice mod
COc1cccc(N2CCN(Cc3nnnn3C3CCCCC3)CC2)c1 | 17.1%[10 µM] | -2.0% | -14.7% | . | 4.1%[9.22 µM] | ?
Cc1ccc(NC(=O)CSc2nnc(-c3n[nH]c4ccccc34)n2-c2ccccc2)c(C)c1 | 8.7%[10 µM] | -0.1% | 20µM* | -12.2% | -12.3% | ?
Cc1ccccc1S(=O)(=O)Cc1ccc(C(=O)NC(C)c2ccc3c(c2)OCCO3)o1 (configuration not stated) | -19.6% | 0.3% | 14.1µM* | -19.9% | -12.7% | -6.8%
Cc1ccc(NC(=O)CCC(=O)N/N=C/c2ccc([N+](=O)[O-])o2)cc1C | 2.3%[10 µM] | . | . | . | -2.7%[9.22 µM] | .
CCS(=O)(=O)Nc1ccc(Cc2ccc(NS(=O)(=O)CC)cc2)cc1 | 2.5%[10 µM] | -2.4% | 1.7% | 5.62µM* | ? | ?
CCc1nc(SCC(=O)NCc2ccc(F)cc2)c2c(=O)n(C)c(=O)n(C)c2n1 | 1.0%[10 µM] | 0.8% | 8.8% | -4.5% | -19.1% | -2.6%
O=C(CCc1ccccc1)Nc1ccc(S(=O)(=O)N2CCCC2)cc1 | -17.5%[10 µM] | 2.1% | 12.6µM* | . | 4.1%[9.22 µM] | .
COc1cc2c(cc1OC)[C@H](C)N(CC1C(=O)O[C@@H]3C[C@@]4(C)CCC[C@H](C)[C@@]45OC5[C@H]13)CC2 (some centres not stated) | 8.91µM* | 1.6% | -3.0% | -2.0% | . | .
Cc1ccc(C)c(Nc2ncnc3nc[nH]c23)c1 | -18.2% | -1.9% | 5.2% | -2.5% | -7.5% | -10.4%
CN(C)CCC1CCN(c2cc(C#N)c(C#N)cc2[N+](=O)[O-])CC1 | -26.4% | -2.6% | 9.4% | . | -13.7% | .
CC(C)NC(=S)NN=C1CCC(c2ccccc2)CC1 (configuration not stated) | -21.7% | 3.2% | 1.2% | . | -3.2% | 6.2%[46 µM]
COc1ccc(Cl)cc1NC(=O)Cn1c(=O)n2nc(C)nc2c2ccccc21 | -26.3% | 0.6% | 7.94µM* | -20.9% | 17.5% | -9.3%
COc1ccc(CNC(=O)/C=C/c2ccc(S(=O)(=O)NCc3ccco3)cc2)cc1OC | 9.9%[10 µM] | -5.4% | 45.3% | -8.7% | -20.8% | ?
Cc1cc(C(=O)CSc2nnc(-c3ccco3)o2)c(C)n1Cc1ccco1 | -12.5%[10 µM] | -0.3% | ? | -2.9% | 2.0% | -24.0%
CC1(C)CC(N(Cc2cccs2)C(=O)c2ccco2)CCO1 (configuration not stated) | 1.4%[0.074 µM] | -1.8% | 10µM* | -6.9% | -15.2% | -0.5%
O=C(Nc1nccs1)c1ccc(-c2ccc(F)cc2)o1 | -161.6% | -5.0% | 22.4µM* | . | -13.2% | .
COc1cccc(-c2csc(N3CCN(C(=S)Nc4ccc(Cl)cc4)CC3)n2)c1 | -77.8% | -1.0% | 0.0891µM* | -21.4% | ? | -10.6%
Cc1ccc(-n2[nH]c(=O)c3cccnc32)cc1 | -8.1% | -2.7% | 4.2% | 15.8µM* | 16.6% | 0.9%
CCOC(=O)c1oc2ccc(Br)cc2c1NC(=O)CN1CCN(C)CC1 | -39.8% | -1.0% | ? | -17.3% | 2.1% | -8.8%
CC1CCN(S(=O)(=O)c2ccc(NC(=O)CSc3nnnn3C)cc2)CC1 | 0.6%[10 µM] | 3.8% | 0.3% | -5.3% | -6.4% | -6.9%
Cc1ccc(N2C(=O)C3C(C2=O)C2C=CC3C23CC3)c([N+](=O)[O-])c1 (configuration not stated) | -47.6% | -0.3% | 2.51µM* | . | -13.6% | 1.1%[46 µM]
O=C1C(Cl)=C(N2CCCCC2)C(=O)N1c1ccccc1 | -14.2% | -6.7% | ? | 17.8µM* | 6.4% | 5.8%
COc1ccc(CNC(=O)CCSCc2cccc(Cl)c2)cc1 | 25.8%[10 µM] | 2.1% | ? | -25.7% | 7.4% | 1.6%
c1ccc(CCN2CCN(c3ncnc4c3cnn4-c3ccccc3)CC2)cc1 | -14.0% | 1.5% | 28.2µM* | -7.8% | -18.8% | ?
COc1ccc(C)cc1NC(=O)C(c1ccccc1)N1CCNC(=O)C1 (configuration not stated) | -1.0%[10 µM] | 6.8% | 17.8µM* | . | 10.8% | -17.4%[46 µM]
C/[N+]([O-])=C1\Cc2ccccc2C1=O | 2.6% | -2.6% | 3.55µM* | -11.7% | -8.2% | 1.8%
COc1ccccc1NC(=O)NCc1ccco1 | -48.0% | -1.2% | -0.3% | . | 12.4% | .
COc1ccc(-n2c(C)c(C(C)=O)c3cc(O)ccc32)cc1 | -10.4%[10 µM] | 7.9% | -8.5% | 3.98µM* | 0.316µM* | 1.5%
Cc1cccc(OCC(=O)N2CCOCC2)c1 | 18.8%[10 µM] | -4.9% | -1.4% | -8.6% | -3.2% | 4.4%

Bioassay records as filed in PubChem.
